Results from PubChem BioAssay (Tox21).
Records with an inconclusive call do not appear. The source made the active and inactive calls. Unless noted, calls follow the shape of the dose curve; as a rule, active = well fitted curve in the direction sought with a large enough effect in the repeat runs; inconclusive = weak or mixed curves; inactive = no such curve, though single readings can be large; an effect the other way counts as inactive or inconclusive.

Tests used:
[1] = qHTS assay to identify small molecule antagonists of the vitamin D receptor (VDR) signaling pathway - cell viability counter screen (AID 743225); also: nearly all actives have a fitted effect of over 50% in size
How it was run: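 Read-out: CellTiter-Glo luminescence measured 30 min after reagent addition at room temperature. Cells were VDR-bla HEK 293T exposed 16 h at 37C, 5% CO2, to compound with 3 nM final calcitriol agonist.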

[2] = qHTS assay to identify small molecule agonists of the endoplasmic reticulum stress response signaling pathway (AID 1159516; active = well fitted activation curve with a large enough effect in the signal ratio in the repeat runs, not every such curve was filed as active; the % refers to the signal ratio)
How it was run: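 CellSensor ESRE-bla HeLa cells, carrying a beta-lactamase reporter driven by the ER stress response element, were plated overnight and exposed to compounds for 5 hr at 37 C. Reporter activity was read as FRET substrate fluorescence after 2 hr at room temperature.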

[3] = qHTS assay to identify small molecule agonists of the endoplasmic reticulum stress response signaling pathway - cell viability counter screen (AID 1159517; calls by dose curve; also: series mostly up to about 61 µM; nearly all actives have a fitted effect of over 50% in size)
How it was run: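 HeLa cells carrying an ESRE-driven beta-lactamase reporter receive compound for 5 hr at 37 C. Cell viability is then gauged with CellTiter-Glo by luminescence, 30 min at room temperature.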

[4] = qHTS assay to identify small molecule antagonists of the retinoid-related orphan receptor gamma (ROR-gamma) signaling pathway - cell viability counter screen (AID 1159520); also: nearly all actives have a fitted effect of over 50% in size
How it was run: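 Cytotoxicity was read from cellular ATP (CellTiter-Glo luminescence) after 16 hr at 37 C with 1 uM doxycycline induction. The inducer was added 2 hr after compound transfer to Tet-on ROR gamma CHO cells.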

[5] = target: Nuclear receptor ROR-gamma (Homo sapiens) (UniProt P51449); test: qHTS assay to identify small molecule antagonists of the retinoid-related orphan receptor gamma (ROR-gamma) signaling pathway (AID 1159521;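 also: CHO cells with doxycycline inducible ROR-gamma driving an RORE luciferase reporter; top concentration of the series differs between compounds; nearly all actives have a fitted effect of over 50% in size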)
How it was run: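 CHO Tet-on RORγ, RORE-luc reporter. Cpd 2 h pre-incubation, then dox hyclate 1 uM final, 16 h, 37 C/5% CO2. ONE-Glo luminescence; decrease = antagonist.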

[6] = qHTS assay to identify small molecule agonists of the AP-1 signaling pathway - cell viability counter screen (AID 1159525; calls by dose curve; also: nearly all actives have a fitted effect of over 55% in size)
How it was run: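 Luminescent ATP readout (Cell Titer Glo, 30 min RT), normalised to DMSO and tetra n-octyl ammonium bromide controls. Cells were ME-180 AP-1-bla in 0.5% dialyzed FBS Opti-MEM, with a 5 h, 37 °C compound exposure.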

[7] = qHTS assay to identify small molecule agonists of the AP-1 signaling pathway (AID 1159526; calls by dose curve)
[8] = target: Retinoic acid receptor RXR-alpha (Homo sapiens) (UniProt P19793); test: qHTS assay to identify small molecule agonists of the RXR signaling pathway (AID 1159527; calls by dose curve; also: nearly all actives have a fitted effect of over 35% in size)
How it was run: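 Read-out: beta-lactamase FRET ratio (405 nm excitation, 460 and 530 nm emission) after 2 hr substrate loading at room temperature. Cells were RXR-alpha-UAS-bla HEK 293T treated with compounds for 16 hr in 2% charcoal-stripped FBS medium.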

[9] = qHTS assay to identify small molecule agonists of the RXR signaling pathway - cell viability counter screen (AID 1159529)
How it was run: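 HEK 293T RXRa-bla cells, 2% CS-FBS; 5 h settle; cpd 16 h 37 C, 5% CO2; CellTiter-Glo 30 min RT, luminescence. Tetraoctyl ammonium bromide as positive control.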

[10] = qHTS assay to identify small molecule antagonists of the retinoid acid receptor (RAR) signaling pathway - cell viability counter screen (AID 1159551); also: nearly all actives have a fitted effect of over 35% in size
How it was run: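 C3RL4 cells were seeded overnight at 37 C, then treated with compounds plus 1 uM (final) retinol for 6 h at 37 C. Viability was read as ATP by CellTiter-Glo luminescence after 30 min at room temperature.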

[11] = qHTS assay to identify small molecule antagonists of the retinoic acid receptor (RAR) signaling pathway (AID 1159552; also: nearly all actives have a fitted effect of over 50% in size)
How it was run: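 Cells of the C3RL4 line were seeded, incubated overnight, then dosed with compounds in DMSO followed immediately by retinol (1 uM final). Six hours later luciferase detection reagent went in; signal was measured after 30 min at RT.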

[12] = qHTS assay to identify small molecule agonists of the retinoic acid receptor (RAR) signaling pathway (AID 1159553)
How it was run: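 C3RL4 cells carrying a RARE luciferase reporter were plated overnight at 37 C, then exposed to compounds in DMSO for 6 hr at 37 C and 5% CO2. Luminescence was read 30 min after luciferase reagent addition at room temperature.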

[13] = qHTS assay to identify small molecule antagonists of the estrogen related receptor (ERR) signaling pathway from Tox21 library - cell viability counter screen (AID 1224834); also: nearly all actives have a fitted effect of over 30% in size
How it was run: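 ERR reporter cells were plated 6 h before compound addition, then exposed to test compounds in DMSO for 17.5 h at 37 C. Viability was read as CellTiter-Fluor fluorescence after a 30-minute incubation at 37 C.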

[14] = target: Luciferin 4-monooxygenase (Photinus pyralis) (UniProt P08659); test: qHTS assay to identify small molecule inhibitors of firefly luciferase (AID 1224835); also: series mostly up to about 120 µM; nearly all actives have a fitted effect of over 25% in size
How it was run: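 Inhibition of purified Photinus luciferase is measured by luminescence. Substrate levels (D-luciferin, ATP) sit at their KM values. Each compound is tested in a concentration series.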

[15] = qHTS assay to identify small molecule agonists of the constitutive androstane receptor (CAR) signaling pathway - cell viability counter screen (AID 1224836); also: series mostly up to about 92 µM; nearly all actives have a fitted effect of over 45% in size
How it was run: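 HepG2-CYP2B6-hCAR, 2500 cells/well, 4 h pre-incubation; cpd 15 conc + PK11195 0.75 uM final; 23 h, 37 C/5% CO2; CellTiter-Fluor, fluorescence.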

[16] = qHTS assay to identify small molecule antagonists of the constitutive androstane receptor (CAR) signaling pathway - cell viability counter screen (AID 1224837); also: series mostly up to about 92 µM; nearly all actives have a fitted effect of over 45% in size
How it was run: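 HepG2 cells stably expressing hCAR and a CYP2B6-2.2kb reporter were plated and pre-incubated 4 hr at 37 C/5% CO2, then given compounds at 15 concentrations plus 50 nM CITCO (final). After 23 hr, viability was read by CellTiter-Fluor fluorescence.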

[17] = target: Nuclear receptor subfamily 1 group I member 3 (Homo sapiens) (UniProt Q14994); test: qHTS assay to identify small molecule antagonists of the constitutive androstane receptor (CAR) signaling pathway (AID 1224838); also: nearly all actives have a fitted effect of over 40% in size
How it was run: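 HepG2 cells stably co-transfected with hCAR and a CYP2B6-2.2kb luciferase reporter were seeded 4 h before compound addition at 15 concentrations. Cells were stimulated with 50 nM CITCO (final) for 24 h at 37 C; luciferase luminescence was then read.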

[18] = target: Nuclear receptor subfamily 1 group I member 3 (Homo sapiens) (UniProt Q14994); test: qHTS assay to identify small molecule agonists of the constitutive androstane receptor (CAR) signaling pathway (AID 1224839);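 also: HepG2 cells stably carrying human CAR and a CYP2B6 luciferase reporter; series mostly up to about 92 µM; nearly all actives have a fitted effect of over 15% in size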
How it was run: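 HepG2-CYP2B6-hCAR cells, 2500/well, 4 h pre-incubation; compounds 15 conc.; PK11195 0.75 uM final; 24 h, 37 C/5% CO2; ONE-Glo luciferase read.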

[19] = qHTS assay to identify small molecule antagonists of the estrogen related receptor signaling pathway with the pleiotropic PPARgamma coactivator (PGC) from Tox21 10K library - cell viability counter screen (AID 1224840; active = well fitted cell-killing curve with a large enough effect in the repeat runs, not every such curve was filed as active; also: nearly all actives have a fitted effect of over 40% in size)
How it was run: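 PGC/ERR cells were seeded at 2,000 cells/well and left 6 hours at 37 C/5% CO2 before pin-tool addition of compounds in DMSO. After 17.5 hours at 37 C, CellTiter-Fluor was added and fluorescence read 30 minutes later.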

Measured: Potency

Chain of Nuclear receptor subfamily 1 group I member 3 (Homo sapiens) (Q14994 whole entry, looked up): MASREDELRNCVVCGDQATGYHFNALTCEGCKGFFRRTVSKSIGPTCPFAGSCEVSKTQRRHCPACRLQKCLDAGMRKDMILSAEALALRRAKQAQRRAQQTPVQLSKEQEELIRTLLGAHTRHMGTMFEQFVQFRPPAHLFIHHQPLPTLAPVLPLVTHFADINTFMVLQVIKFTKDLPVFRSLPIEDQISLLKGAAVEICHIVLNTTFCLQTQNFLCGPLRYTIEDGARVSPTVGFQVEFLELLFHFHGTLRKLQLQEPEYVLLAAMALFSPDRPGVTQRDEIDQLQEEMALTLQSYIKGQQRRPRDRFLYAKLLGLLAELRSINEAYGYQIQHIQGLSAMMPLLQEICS
Chain of Luciferin 4-monooxygenase (Photinus pyralis) (P08659 whole entry, looked up): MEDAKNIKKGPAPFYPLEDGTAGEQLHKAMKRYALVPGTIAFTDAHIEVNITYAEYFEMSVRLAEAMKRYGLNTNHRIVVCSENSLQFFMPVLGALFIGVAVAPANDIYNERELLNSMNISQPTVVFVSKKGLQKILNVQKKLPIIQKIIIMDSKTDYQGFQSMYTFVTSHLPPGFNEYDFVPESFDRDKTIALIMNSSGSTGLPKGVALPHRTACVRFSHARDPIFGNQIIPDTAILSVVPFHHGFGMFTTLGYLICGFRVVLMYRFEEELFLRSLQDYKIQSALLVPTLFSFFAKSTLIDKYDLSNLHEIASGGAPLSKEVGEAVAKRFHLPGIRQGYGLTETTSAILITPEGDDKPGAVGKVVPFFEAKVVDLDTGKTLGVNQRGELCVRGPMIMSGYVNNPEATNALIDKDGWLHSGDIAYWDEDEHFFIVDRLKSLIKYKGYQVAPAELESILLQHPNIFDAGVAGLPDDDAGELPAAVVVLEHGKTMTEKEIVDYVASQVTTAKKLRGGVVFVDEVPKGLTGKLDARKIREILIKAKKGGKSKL
Chain of Retinoic acid receptor RXR-alpha (Homo sapiens) (P19793 whole entry, looked up): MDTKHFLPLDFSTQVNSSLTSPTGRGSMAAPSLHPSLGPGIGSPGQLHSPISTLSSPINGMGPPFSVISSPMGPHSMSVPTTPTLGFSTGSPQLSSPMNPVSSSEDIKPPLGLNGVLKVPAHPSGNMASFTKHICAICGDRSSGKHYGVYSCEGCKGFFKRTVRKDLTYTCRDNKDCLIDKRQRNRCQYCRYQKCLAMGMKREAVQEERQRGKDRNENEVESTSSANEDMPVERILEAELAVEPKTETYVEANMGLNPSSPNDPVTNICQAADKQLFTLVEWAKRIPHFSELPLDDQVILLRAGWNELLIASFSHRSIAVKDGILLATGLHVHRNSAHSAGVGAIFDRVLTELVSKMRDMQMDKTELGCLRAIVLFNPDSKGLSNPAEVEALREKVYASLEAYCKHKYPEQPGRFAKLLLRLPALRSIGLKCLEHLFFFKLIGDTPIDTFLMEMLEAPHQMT

O=C1c2ccccc2C(=O)N1CO
inactive: [1] | [2] | [3] | [4] | [5] | [6] | [7] | [8] | [9] | [10] | [11] | [12] | [13] | [14] | [15] | [16] | [17] | [18] | [19]

CC(C)=CCC/C(C)=C\C#N
inactive: [1] | [2] | [3] | [4] | [5] | [6] | [7] | [8] | [9] | [10] | [11] | [12] | [13] | [14] | [15] | [16] | [17] | [18] | [19]

CSC(=O)c1cccc2nnsc12
inactive: [1] | [2] | [3] | [4] | [5] | [6] | [7] | [8] | [9] | [10] | [12] | [13] | [14] | [15] | [16] | [18]

CCCc1ncc(C(=O)O)s1
inactive: [1] | [2] | [3] | [4] | [5] | [6] | [7] | [8] | [9] | [10] | [11] | [12] | [13] | [14] | [15] | [16] | [17] | [18]

CN(C)CCc1c[nH]c2ccc(C[C@H]3COC(=O)N3)cc12
inactive: [1] | [2] | [4] | [5] | [6] | [7] | [8] | [10] | [11] | [12] | [13] | [14] | [15] | [16] | [19]

CC(=O)OCC(=O)[C@@]1(O)CC[C@H]2[C@@H]3CCC4=CC(=O)C=C[C@]4(C)[C@H]3[C@@H](O)C[C@@]21C
inactive: [1] | [2] | [3] | [4] | [5] | [6] | [7] | [8] | [9] | [10] | [11] | [12] | [13] | [14] | [15] | [16]

CC1(C)C(=O)C(C)(C)C1=O
inactive: [1] | [2] | [3] | [4] | [5] | [6] | [7] | [8] | [9] | [10] | [11] | [12] | [14] | [15] | [16] | [17] | [18]

NNC(=O)CCCCC(=O)NN
inactive: [1] | [2] | [4] | [5] | [6] | [7] | [8] | [9] | [10] | [11] | [12] | [13] | [14] | [15] | [16] | [17] | [18] | [19]

C=C(C)C(=O)OCCOC1CC2CC1C1C=CCC21 (stereo unspecified)
inactive: [1] | [2] | [3] | [4] | [5] | [6] | [7] | [8] | [9] | [10] | [11] | [12] | [13] | [14] | [15] | [16] | [18] | [19]

CCc1ccc(CC)cc1
inactive: [1] | [2] | [3] | [4] | [5] | [6] | [7] | [8] | [10] | [11] | [12] | [13] | [14] | [15] | [16] | [19]

C/C=C(\C)C=O
inactive: [1] | [2] | [3] | [4] | [5] | [6] | [7] | [8] | [9] | [10] | [12] | [13] | [14] | [15] | [16] | [19]

COC(C)(C)CC(C)=O
inactive: [1] | [2] | [3] | [4] | [5] | [6] | [7] | [8] | [9] | [10] | [11] | [12] | [13] | [14] | [15] | [16] | [18] | [19]
